Results as given in PubChem BioAssay (EPA / NIEHS).
Records with an inconclusive call do not appear. Calls of active or inactive are those of the source. The calls were made as follows, unless noted: active = hit-call score of the fitted dose curve at least 0.9, where 1 is the maximum; inconclusive = response in the unintended direction; inactive = score below 0.9.

Experiments:
[1] = Tanguay_ZF_120hpf_JAW_legacy: (Legacy) Oregon State University Tanguay Lab 120 Hour Post-fertilization zebrafish Assay for Jaw Malformation (AID 2283638);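 as to AC50: active means more embryos with jaw malformation than DMSO controls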
Method in brief: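 Binary jaw-malformation call at 120 hpf by brightfield microscopy. Embryos (Tropical 5D strain, chorion removed at 4 hpf) were dosed statically at 6 hpf, one per well, at 28C with 0.64% DMSO. Embryos that died were not scored.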

[2] = Tanguay_ZF_120hpf_OTIC_legacy: (Legacy) Oregon State University Tanguay Lab 120 Hour Post-fertilization zebrafish Assay for Otic Vesicle Malformation (AID 2283639)
Method in brief: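 Wild-type zebrafish larvae, whole-embryo exposure from early stage to 120 hpf at 28C. Binary brightfield scoring of otic vesicle morphology, fitted in the positive direction against the DMSO baseline.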

[3] = Tanguay_ZF_120hpf_BRAI_legacy: (Legacy) Oregon State University Tanguay Lab 120 Hour Post-fertilization zebrafish Assay for Brain Malformation (AID 2283641)
Method in brief: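 Binary brightfield scoring of brain malformation at 120 hpf in Tropical 5D larvae held under static exposure at 28C (0.64% v/v DMSO), non-mortality endpoints skipped if dead. Positive control: 5uM trimethyltin chloride; fit versus DMSO.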

[4] = Tanguay_ZF_120hpf_SOMI_legacy: (Legacy) Oregon State University Tanguay Lab 120 Hour Post-fertilization zebrafish Assay for Somite Malformation (AID 2283647)
Method in brief: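 Binary somite-defect scoring at 120 hpf, omitted for embryos that died, in wild-type (Tropical 5D) zebrafish with chorion removed by pronase at 4 hpf; static exposure began 6 hpf, single embryos per well, 28C, 0.64% DMSO; fitted positive versus DMSO.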

[5] = Tanguay_ZF_120hpf_PFIN_legacy: (Legacy) Oregon State University Tanguay Lab 120 Hour Post-fertilization zebrafish Assay for Pectoral Fin Malformation (AID 2283648);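 also: each larva judged yes or no for fin defect by brightfield with dead larvae skipped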
Method in brief: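 Pectoral fin malformation was recorded as a binary endpoint at 120 hpf in wild-type Tropical 5D larvae, which had been dechorionated and exposed statically from 6 hpf at 28C in 0.64% DMSO. Dead embryos were excluded.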

[6] = Tanguay_ZF_120hpf_CFIN_legacy: (Legacy) Oregon State University Tanguay Lab 120 Hour Post-fertilization zebrafish Assay for Caudal Fin Malformation (AID 2283649)
Method in brief: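 Binary brightfield scoring of caudal fin defects at 120 hpf after static, light-shielded exposure at 28C from 6 hpf. Tropical 5D embryos, chorion removed with pronase at 4 hpf, final DMSO 0.64%.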

[7] = Tanguay_ZF_120hpf_PIG_legacy: (Legacy) Oregon State University Tanguay Lab 120 Hour Post-fertilization zebrafish Assay for Pigmentation Malformation (AID 2283650)
Method in brief: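 Pigment malformation recorded as a binary call at 120 hpf in zebrafish (Tropical 5D) exposed singly from 6 hpf after pronase dechorionation. Static, sealed, 28C exposure, 0.64% DMSO; mortality excludes scoring; positive-direction fit against DMSO.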

[8] = Tanguay_ZF_120hpf_CIRC_legacy: (Legacy) Oregon State University Tanguay Lab 120 Hour Post-fertilization zebrafish Assay for Circulatory Malformation (AID 2283651)
Method in brief: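 Binary circulatory-malformation call at 120 hpf via brightfield imaging, relative to DMSO controls. Embryos (5D strain, chorion removed) received static, light-shielded exposure at 28C.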

[9] = Tanguay_ZF_120hpf_PE_legacy: (Legacy) Oregon State University Tanguay Lab 120 Hour Post-fertilization zebrafish Assay for Pericardial Edema (AID 2283640);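 as to AC50: potency for increased incidence of pericardial edema versus DMSO baseline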
Method in brief: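 Scoring was binary, by brightfield microscopy at 120 hpf, and skipped where mortality occurred. Wild-type embryos were kept under sealed, foil-covered static exposure at 28C in 0.64% (vol/vol) DMSO.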

[10] = read-out: kallikrein-3 (KLK3), KLK3 (gene 354); experiment: LTEA_HepaRG_KLK3: Life Technologies and Expression Analysis (LTEA) Assay for kallikrein-3 (KLK3) using HepaRG (AID 2283652; active = hit-call score of the fitted dose curve at least 0.9, where 1 is the maximum; inactive = score below 0.9); conditions: mRNA level, 48 h; actives raise or lower the signal
Protocol: LTEA_HepaRG is a cell based, multiplexed-readout assay that uses HepaRG, a human liver cell line, with measurements taken at 48 hours after chemical dosing on a 96-well plate.LTEA_HepaRG_KLK3 is one of 102 assay component(s) measured in the LTEA HepaRG cell culture assay. It is a marker of Cellular remodeling.Data from the assay component LTEA_HepaRG_KLK3 was analyzed into 1 endpoint. This assay endpoint, LTEA_HepaRG_KLK3, was analyzed with bidirectional fitting relative to DMSO as the negative control and baseline of activity. Using a type of inducible reporter, measures of mRNA induction for gain or loss-of-signal activity can be used to understand regulation of transcription factor activity. To generalize the intended target to other relatable targets, this assay endpoint is annotated to the protease intended target family, where the subfamily is Cellular remodeling.
A total of 1060 chemcials from the ToxCast library were tested in eight-point concentration-response experiments. Cell culture and cytotoxicity assays were conducted at Thermo Fisher Scientific's Custom Services facility (Madison, WI). A single lot of human HepaRG cells (Thermo Fisher Scientific, Frederick, MD) was used for the cell culture experiments. 96-well format collagen type I coated plates of human HepaRG cells were prepared using established methods. Briefly, cryopreserved HepaRG cells were thawed, plated at a density of approximately 100,000 cells/well in HepaRG Thaw, Plate, and General Purpose media (HPRG770, Thermo Fisher Scientific), and incubated for 48 hours. 0.5% DMSO was selected as vehicle control to balance the requisite need of DMSO in HepaRG cultures to maintain differentiation (for example, baseline metabolism, proportions of hepatocytes vs. cholangiocytes), while enabling further hepatic receptor pathway activation (for example, PXR and CAR) in response to chemical exposure. 48 hours after plating, the culture medium was replaced with HepaRG Serum-Free Incudtion Media. Cells were exposed to each test chemical in duplicate and maintained in CO2 incubators for another 48 hours. Chemical plates were thawed to room temperature and 200x concentrations of treatment groups were prepared. 8-point conentration-reponse curves were made with the highest exposure at 100 uM, followed by half-log dilutions, all in 0.5% DMSO. Each test plate contained variouse controls, induction positive controls (1mM phenobarbital), cytotoxicity positive controls ([…] aflatoxin B1), vehicle controls (0.5% DMSO), and total lysis controls (0.5% DMSO). […] Fluidigm's 96.96 Dynamic ArrayTM (Fluidigm, Amsterdam, the Netherlands) technology was used for gene expression analyses by quantitative reverse transcription polymerase chain reaction (qRT-PCR, performed by Quintiles/Expression Analysis, Durham, NC)89. […]

Measured: AC50

CCCCCCCC(=O)OC
not listed: [9] | [10]
inactive: all other assays above

N[C@@H](Cc1c[nH]c2ccccc12)C(=O)O
not listed: [3] | [9] | [10]
inactive: all other assays above

O=[Si]=O
not listed: [9] | [10]
inactive: all other assays above

CCCCCCCCCCCCCCCCO
not listed: [3] | [4] | [10]
inactive: all other assays above

CC(C)(C)c1ccccc1
active: [1] 4.3 µM
not listed: [7] | [9] | [10]
inactive: all other assays above

O=C1CCCCC1
not listed: [4] | [9] | [10]
inactive: all other assays above

O=C(O)c1cccnc1
inactive: [1] | [2] | [4] | [5] | [8]

NCCOCCOCCN
inactive: [1] | [2] | [3] | [5] | [6] | [8]

O=C(O)CC(O)(CC(=O)O)C(=O)O
not listed: [9] | [10]
inactive: all other assays above

CC(=O)[C@@]1(O)CC[C@H]2[C@@H]3CCC4=CC(=O)CC[C@]4(C)[C@H]3CC[C@@]21C
inactive: [1] | [2] | [9] | [5] | [6] | [8]

CC(C)(O)c1ccc(CNC(=O)c2cccnc2Oc2ccc(F)cc2)cc1
inactive: [1] | [2] | [3] | [5] | [6] | [7]

OCC(O)CO
not listed: [3] | [9] | [10]
inactive: all other assays above

CC(C)c1cccc(C(C)C)c1
inactive: [1] | [2] | [3] | [6] | [7] | [8]

CC(=O)O[C@]1(C(C)=O)CC[C@H]2[C@@H]3C=C(Cl)C4=CC(=O)[C@@H]5C[C@@H]5[C@]4(C)[C@H]3CC[C@@]21C
inactive: [1] | [2] | [4] | [6] | [7] | [8]

CCCC[C@H]1CN(CC2CCOCC2)C(=O)OC12CCN(C1(C)CCN(C(=O)c3c(C)ncnc3C)CC1)CC2
not listed: [4] | [9] | [10]
inactive: all other assays above

CC(=O)O
inactive: [1] | [2] | [9] | [7] | [8]

Nc1nc(Cl)nc2c1ncn2[C@H]1C[C@H](O)[C@@H](CO)O1
inactive: [1] | [2] | [3] | [5] | [6] | [8]

CCCCC(CC)CO (stereo not given)
not listed: [4] | [7] | [9]
inactive: all other assays above

CCC(C)N(C)C(=O)c1cc2ccccc2c(-c2ccccc2Cl)n1 (stereo not given)
active: [9] 6.53 µM
not listed: [3] | [4]
inactive: all other assays above

Cc1cc(SC2=C(O)C[C@@](CCc3ccc(N)cc3)(C(C)C)OC2=O)c(C(C)(C)C)cc1CO
inactive: [1] | [2] | [3] | [5] | [6] | [8]

CC(C)OC(=O)C(C)(C)Oc1ccc(C(=O)c2ccc(Cl)cc2)cc1
inactive: [2] | [6] | [7] | [8]

O=NO
inactive: [6] | [7] | [8]

c1ccc2occc2c1
inactive: [1] | [2] | [5] | [6] | [7] | [8]

O=C1c2c(O)cccc2Cc2cccc(O)c21
inactive: [1] | [2] | [6] | [7] | [8]

O=C1OC(c2ccc(O)cc2)(c2ccc(O)cc2)c2ccccc21
not listed: [2] | [3] | [10]
inactive: all other assays above

CC(=O)OC1CC(C)OC(C)O1 (stereo not given)
inactive: [1] | [9] | [5] | [6] | [7] | [8]

O=Cc1ccccc1C=O
inactive: [2] | [4] | [6] | [7] | [8]

CSc1ccc(Oc2ccc(S(N)(=O)=O)cc2CN(C)C)cc1C
inactive: [1] | [2] | [5] | [6] | [8]

CCc1cc(C2=C(C(=O)O)N(c3ccccc3C(F)(F)F)S(=O)(=O)c3ccccc32)cc2c1OCO2
inactive: [1] | [9] | [5] | [6]

Cc1ccc(-c2cc(C(F)(F)F)nn2-c2ccc(S(N)(=O)=O)cc2)cc1
not listed: [2] | [4] | [10]
inactive: all other assays above

CC1=C(C)S(=O)(=O)CCS1(=O)=O
inactive: [1] | [2] | [5] | [7] | [8]

CO[C@@H]1COCC[C@@H]1N[C@@H]1CC[C@@](C(=O)N2CCc3ncc(C(F)(F)F)cc3C2)(C(C)C)C1
inactive: [1] | [2] | [5] | [6] | [7] | [8]

Cn1cnc2c1c(=O)[nH]c(=O)n2C
inactive: [1] | [2] | [5] | [7] | [8]

Oc1ccccc1O
inactive: [5] | [6] | [7]

CC(C)NCC(O)c1ccc(O)c(O)c1 (stereo not given)
inactive: [1] | [2] | [6] | [7] | [8]

C=CCCCCCCCCCCCC
inactive: [2] | [9] | [3] | [4] | [5] | [8]

O=C(O)CN(CC(=O)O)CC(=O)O
inactive: [1] | [3] | [4] | [5] | [7] | [8]

COc1ccc(C(=O)Nc2nc3ccccc3c(NCc3ccccc3)c2C#N)cc1
inactive: [1] | [3] | [7] | [8]

O=C1O[C@H]([C@H](O)CO)C(O)=C1O
not listed: [2] | [9] | [10]
inactive: all other assays above

CCCCC(CC)COC(=O)CCCCCCCC(=O)OCC(CC)CCCC (stereo not given)
inactive: [1] | [2] | [5] | [6] | [7] | [8]

CCCCCCCCCC[N+](C)(C)[O-]
inactive: [1] | [2] | [5] | [6] | [7] | [8]

CCCC(=O)O
inactive: [9] | [4] | [5] | [6] | [8]

C/C=C/C=C/C(=O)O
inactive: [1] | [9] | [5] | [6] | [7] | [8]

CCCCCCC(C=O)=Cc1ccccc1
inactive: [1] | [2] | [5] | [7] | [8]

CCCCCCCCCCCCCCOS(=O)(=O)O
inactive: [8]
active: [1] 42.3 µM | [2] 9.8 µM | [5] 16.8 µM | [6] 46.9 µM | [7] 9.35 µM

Nc1nc(=S)c2[nH]cnc2[nH]1
inactive: [1] | [5] | [6] | [7]

CCCCOC(=O)CCCCC(=O)OCCCC
inactive: [2] | [3] | [5] | [6] | [7]

O=C(NS(=O)(=O)/C=C/c1cccs1)c1ccc(F)cc1Br
inactive: [1] | [2] | [5] | [6] | [7]

CC(COCC(C)OC(=O)c1ccccc1)OC(=O)c1ccccc1 (stereo not given)
inactive: [1] | [2] | [6] | [7] | [8]

CC(=O)CC(c1ccccc1)c1c(O)c2ccccc2oc1=O (stereo not given)
inactive: [1] | [5] | [6] | [7] | [8]
